# Compound activity from PubChem BioAssay.
# An excerpt weighted towards active compounds, which were near 5.7% of everything screened.
# DRD3 agonist – agonists of human D3 dopamine receptor. P35462. D3R DiscoveRx beta-arrestin cells, luminescence, 90 min. max activation, %. 410,000 compounds, 0.58% hits. AID 652048; in the data active = max activation above about 30%; also: 0% is about no effect
#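 Cells at 1500/well, incubated overnight, then treated with pinned compounds (dopamine as control) for 90 min at 37 degrees C. DiscoveRx reagent added for 30 - 60 minutes at room temperature; luminescence read.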
# HEK293 tox – cytotoxicity counter-screen for GLP-1 receptor inverse agonists. HEK293 cAMP-luciferase reporter cells, luminescence, 24 h. Potency, µM (top dose mostly 38.3 µM), without a hit: at the top dose activity change, negative = inhibition, hits mostly inhibitors. 410,000 compounds, 0.13% hits. AID 624418;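 also: loss of luciferase light is scored as toxicity; potency is read from the fitted curve at half-maximal effect; % is scaled to controls: 0 for no effect and ±100 for the full control effect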
#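 To flag toxic compounds, the library was rerun on cells for 24 hr at 37 deg C and 5% CO2. Viability-linked luminescence was captured 12 min after adding luciferase detection reagent.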
# DRD3 antagonist – D3 dopamine receptor (human) antagonism; P35462; D3R cells, DiscoveRx beta-arrestin luminescence, antagonist mode; hits give low values; max response, negative = inhibition, %; 360,000 compounds, 2.5% hits; AID 652054; in the data active = max response below about -50%; inconclusive = no clear call, values can overlap the other calls; also: % is scaled to controls: 0 for no effect and ±100 for the full control effect
#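 Cells plated overnight at 1500 cells/well, then exposed to library compounds with dopamine controls for 90 minutes at 37 degrees C. DiscoveRx reagent added for 30–60 minutes at room temperature; luminescence read, quantitative HTS format.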
# GLP-1R agonist – activates the human GLP-1 receptor; HEK293 GLP-1R CRE-luciferase, luminescence, 4-6 h; cells express a hypersensitive GLP-1R form; Potency, µM (series often up to 45.6 µM), inactives show top-dose activation, usual class: activators; 380,000 compounds, 0.007% hits; also: potency is read from the fitted curve at half-maximal effect; % of control where 0% means no effect
# GLP-1R inv ag – acts as inverse agonist at human GLP-1 receptor | P43220 | 410,000 compounds, 1.6% hits | AID 624417 | HEK293 GLP-1R CRE-luciferase, luminescence, 24 h; GLP-1R form is constitutively active | Potency, µM (highest dose often 38.3 µM), for inactives: top-dose activity change, negative = inhibition, usual class: inhibitors; also: potency is read from the fitted curve at half-maximal effect; % is scaled to controls: 0 for no effect and ±100 for the full control effect; nearly all actives have a fitted effect of over 55% in size
#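 HEK293 cells stably co-expressing a cAMP-responsive luciferase reporter and constitutively active GLP-1R were seeded, incubated 12 h, then exposed to compounds for 24 h at 37 C. Luminescence was read 12 min after detection reagent; inverse agonists lower signal.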
# ClpP mod – qHTS Assay for Activators of ClpP; purified B. subtilis ClpP, FRET peptide cleavage, 20 min; Potency, µM (titrated, usually from 57.5 µM), for the others: top-dose activity change, negative = active; 340,000 compounds, 1.9% hits; active = well fitted falling curve with a large enough effect; inconclusive = small, poorly fitted or top-dose-only effect; inactive = no such curve, though single readings can be large or run the other way; also: potency is read from the fitted curve at half-maximal effect; the source files actives as falling curves though it sought activators and does not explain the sign; nearly all actives have a fitted effect of over 65% in size
#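 Purified B. subtilis ClpP, 10 microg/mL final in Tris/HCl pH8 with KCl, BSA, glycerol and Tween-20, cleaved an Abz/nitrotyrosine-quenched decapeptide. Fluorescence (ex 320, em 430) was read at 0 and 20 min at room temperature. Delta was normalized to 5.8 microM ADEP and DMSO/no-enzyme controls.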
# Active calls of the source: *; ? = inconclusive; · = no result shown; ! = not confirmed by another sample. Unless noted, calls follow the shape of the dose curve; as a rule, active = well fitted curve in the direction sought with a large enough effect; inconclusive = small, poorly fitted or top-dose-only effect, or another doubt; inactive = no such curve, though single readings can be large; an effect the other way counts as inactive or inconclusive.
SMILES,DRD3 agonist,HEK293 tox,DRD3 antagonist,GLP-1R agonist,GLP-1R inv ag,ClpP mod
NC(=S)N=Nc1c(O)n(CCCl)c2ccccc12,-5.9,?,-8.0,23.4%,2.82µM*,·
Cc1ccc(-c2csc(=Nc3ccc(F)cc3)n2Cc2ccc3c(c2)OCO3)cc1C,-0.7,1.2%,·,·,10.8%,-2.1%
CCOC(=O)c1ccc(NC(=O)c2cc3sccc3n2Cc2ccc(Cl)cc2)cc1,-24.1,-16.0%,·,-1.7%,?,4.1%
Cc1cccc(NC(=S)NC2CC3CCCC(C2)N3Cc2ccccc2)c1C (configuration not stated),-8.5,-27.9%,-100.3*,21.2%,?,-3.2%
CCC1CCCCN1CCCNC(=O)c1csc2c1CCCCC2 (configuration not stated),2.2,-16.5%,-5.1,1.1%,?,0.2%
COC(=O)C1C(=O)C2=C(CC1C)NC(C)=C(C(=O)OCCOc1ccccc1)C2c1ccc(C)o1 (configuration not stated),-2.2,-23.9%,-10.7,10.0%,11.2µM*,-6.7%
O=C(c1ccccc1CCc1ccccc1)N1CCCC1,-1.7,15.0%,-2.8,-0.3%,?,-0.4%
O=C1[C@@H]2CSC(c3ccc(Cl)cc3)N2C(=O)N1c1ccccc1 (some centres not stated),4.1,-3.7%,·,-0.2%,-2.1%,-1.3%
CCCCN(C)CCNC(=O)C1CCN(c2nc3ccc(CC)cc3s2)CC1,-15.1,-18.4%,·,·,-22.3%,2.2%
Cn1c(=O)n(CCc2ccccc2)c(=O)c2c1nc1n2CCCN1CCc1ccccc1,20.4,-9.0%,-11.9,-43.2%,2.24µM*,-8.6%
OC(COc1cccc2ccccc12)CN1CCN(c2ccc(Cl)cc2)CC1 (configuration not stated),-7.0,-12.6%,-4.2,-2.4%,?,-2.7%
COC(=O)c1cc(NS(=O)(=O)c2ccc(NCc3cccnc3)c(N)c2)cc(C(=O)OC)c1,5.0,-13.8%,0.0,0.3%,11.3%,-1.7%
O=C(NCCC(F)(F)F)C1Cc2c(-c3ccc(Cl)cc3)ccnc2O1 (configuration not stated),-6.5,-7.0%,1.1,-1.3%,-29.5%,-7.9%
COc1ncnc2c1sc1nc(-c3ccccc3)c3c(c12)CCCC3,37.4*,32.9%,9.3,5.0%,6.7%,-23.4%
O=c1c2nncn2ccn1-c1ccc(F)c(F)c1,6.6,-1.0%,·,0.5%,6.7%,0.4%
CC(=O)Nc1cccc(-c2ccnc3c2CC(C)(C(=O)Nc2ccccc2)O3)c1 (configuration not stated),2.6,1.1%,1.1,-3.2%,-7.1%,-21.5%
COc1cccc(NC(=O)NCCCN2CCN(c3ccc(F)cc3)CC2)c1,-29.9,5.6%,-55.9*,-5.4%,?,-1.5%
COc1ccccc1C(NC(=O)C1CCN(CCOc2ccccc2)CC1)c1ccccn1 (configuration not stated),-7.0,4.5%,-55.2*,-2.6%,?,1.0%
CSc1ccc(CN2CCC(C)(Oc3ccccc3)C2)cc1 (configuration not stated),-11.3,-4.5%,-96.7*,-2.8%,-5.7%,1.3%
COc1ccc(-c2c[n+]3c4n2CCCCC4=C(c2ccc(Br)cc2)C3)cc1,-23.4,-17.9%,-4.2,-0.8%,?,22.4µM*
CCCc1cnc2c(c1SCc1ccc(C(F)(F)F)cc1)c(=O)n(C)c(=O)n2C,-7.5,0.4%,·,·,17.1%,1.0%
O=C(Nc1ccccn1)c1onc2c1CCCC2,-15.9,19.8%,0.0,-32.2%,2.51µM*,-2.7%
CCOc1ccc(NC(=O)c2c(NC(=O)CNCCN3CCOCC3)sc3c2CCC3)cc1,-7.2,?,2.6,-1.7%,2.51µM*,-0.9%
COc1cc2c(C#N)c(N3CCCCC3)nc(N)c2c(N)n1,2.0,-14.7%,17.2,1.0%,20.2%,28.2µM*
FC(F)(F)c1cccc(CN2CCC(c3cc(-c4cccs4)n[nH]3)CC2)c1,-22.2,?,-80.5*,13.7%,6.31µM*,·
SMILES,DRD3 agonist,HEK293 tox,DRD3 antagonist,GLP-1R agonist,GLP-1R inv ag,ClpP mod
CSc1ccc(OC2(C)CCN(Cc3ccc(C(C)C)cc3)C2)cc1 (configuration not stated),-11.6,7.6%,-61.4*,3.4%,-18.8%,-0.3%
c1ccc(-c2cn(-c3ccccc3)c3ncnc(N4CCCCC4)c23)cc1,9.5,-5.9%,46.1,3.5%,3.16µM*,·
O=C(Nc1ccccn1)c1csc2c1CCCC2,-2.4,6.4%,-3.3,17.3%,0.4%,·
O=C(CSc1nnc(-c2ccccc2F)n1C1CC1)NC(=O)c1cccc([N+](=O)[O-])c1,-54.0,-0.8%,-56.6*,-7.9%,11.1%,0.2%
COC(=O)c1c(-c2ccc(SC)cc2)sc2ccc(OC)cc12,37.8*,-0.4%,16.1,4.0%,?,3.5%
COc1ccccc1NC(=O)CCCOc1cc(=O)n(C)c2ccccc12,-16.4,-4.8%,·,·,-0.8%,1.1%
Cc1ccccc1C(=O)NC1CC2CCCC(C1)N2Cc1ccccc1 (configuration not stated),-17.8,10.4%,-84.7*,-3.8%,2.3%,-3.2%
Cc1cc(NC(=O)COC(=O)[C@H](Cc2c[nH]c3ccccc23)NC(=O)c2ccc(F)cc2)no1,0.4,-4.0%,-50.5*,5.2%,2.3%,-9.0%
O=C(Nc1ccc(Br)c2cccnc12)c1cccc2ccccc12,8.9,-4.0%,·,0.2%,9.4%,-5.6%
C=C1[C@@H](O)CN(Cc2ccc(OC)cc2)S1(=O)=O,·,·,·,·,·,1.0%
Cc1ccc2nc(SC(C(=O)Nc3ccc(F)cc3)c3ccccc3)[nH]c2c1 (configuration not stated),-16.7,?,-23.8,-18.0%,5.62µM*,-7.4%
CCc1c(C)c2ccc(OCC(=O)N(C)C)c(C)c2oc1=O,11.7,-10.4%,21.2,10.5%,9.6%,39.7%
NCCCC[C@H](NC(=O)[C@@H]1CCCN1C(=O)[C@@H]1CSSC[C@H](NC(=O)CNC(=O)CNC(=O)CN)C(=O)N[C@@H](Cc2ccc(O)cc2)C(=O)N[C@@H](Cc2ccccc2)C(=O)N[C@@H](CCC(N)=O)C(=O)N[C@@H](CC(N)=O)C(=O)N1)C(=O)NCC(N)=O,-15.6,·,·,-0.3%,·,·
COc1ccc(OCC(O)Cn2c(=N)n(CCN3CCCCC3)c3ccccc32)cc1 (configuration not stated),0.9,?,-8.3,3.9%,10µM*!,-0.8%
O=C(NCc1ccc(F)cc1)c1ccc(CSc2nc3ccncc3n2Cc2ccc(F)cc2)cc1,-4.2,-12.3%,·,·,?,-15.8%
OCCCNCc1cccc2ccccc12,-6.5,19.4%,-11.1,-5.2%,-4.2%,?
COc1ccc(N2CCN(Cc3nc4c(c(=O)n(C)c(=O)n4C)n3C(C)C)CC2)cc1,0.8,1.1%,·,·,-14.2%,-0.7%
